Data from PubChem BioAssay (NCATS).
Results filed as inconclusive are left out. Calls of active or inactive are those of the source. The call rests on the fitted dose curve; in most records, active means well fitted cell-killing curve with a large enough effect; inconclusive means small, poorly fitted or top-dose-only effect, or effect the other way; inactive means flat fitted curve, though single readings scatter.

Experiment: qHTS assay for cell viability of the p53RE-bla HCT-116 cell line (AID 743292); further: nearly all actives have a fitted effect of over 55% in size
Conditions: p53RE-bla HCT-116 viability, ATP luminescence, 16 h; series mostly up to 95 µM; activity change, negative = cytotoxicity: at the top concentration
Method in brief: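 Viability of compound-treated p53RE-bla HCT-116 cells is taken from ATP-dependent luciferase luminescence. Treatment lasts 16 h at 37 C after a 5 h settling period; detection follows 30 min at room temperature.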
On the % scale 0 is the no-effect control and ±100 the full control effect; potency means the concentration at half of the fitted maximal effect.

Structure (SMILES)	activity change, negative = cytotoxicity	Potency
NC(=O)c1ncn([C@@H]2O[C@H](CO)[C@@H](O)[C@H]2O)n1	0.345% (inactive)	
Nc1ccc(S(=O)(=O)Nc2nccs2)cc1	0.148% (inactive)	
Cc1c(O)cccc1C(=O)N[C@@H](CSc1ccccc1)[C@H](O)CN1C[C@H]2CCCC[C@H]2C[C@H]1C(=O)NC(C)(C)C		28.2 µM (active)
CC(O)COc1ccccc1 (stereo unspecified)	10.2% (inactive)	
COc1ccc(Cl)cc1C(=O)NCCc1ccc(S(=O)(=O)NC(=O)NC2CCCCC2)cc1	-0.496% (inactive)	
CC1(C)[C@@H]2CC[C@@]1(C)C(=O)C2	-11.2% (inactive)	
CCCCC(CC)COC(=O)c1ccccc1O (stereo unspecified)	-10.9% (inactive)	
CN(C)CCOC(C)(c1ccccc1)c1ccccn1 (stereo unspecified)	1.29% (inactive)	
NCCNCCNCCNCCN		inactive
O=S(=O)(O)NC1CCCCC1	14.6% (inactive)	
CC1=C(/C=C/C(C)=C/C=C/C(C)=C/C(=O)O)C(C)(C)CCC1		inactive
NCCNCCNCCN	-4.76% (inactive)	
C[C@]12CC[C@@H]3c4ccc(O)cc4CC[C@H]3[C@@H]1CCC2=O	-0.713% (inactive)	
COc1ccccc1O		inactive
Cc1cc2nc3c(=O)[nH]c(=O)nc-3n(C[C@H](O)[C@H](O)[C@H](O)CO)c2cc1C	0.226% (inactive)	
C[C@]12C[C@H](O)[C@H]3[C@@H](CCC4=CC(=O)CC[C@@]43C)[C@@H]1CC[C@@H]2C(=O)CO		inactive
Cc1cccc(Nc2cc(Cl)nc(SCC(=O)O)n2)c1C	-8.33% (inactive)	
Oc1cccc(O)c1	-6.72% (inactive)	
CCOC(=O)c1ccc(O)cc1	-9.49% (inactive)	
Cc1cc(CC(=O)O)n(C)c1C(=O)c1ccc(Cl)cc1	-6.22% (inactive)	
CNC(=O)Oc1ccc2c(c1)[C@]1(C)CCN(C)[C@@H]1N2C	1.21% (inactive)	
